Assay results reported in PubChem BioAssay AID493033 (ICCB-Longwood Screening Facility, Harvard Medical School, 2011).
In all, about 100,000 compounds went through this assay and about 930 (0.93%) were called active. The sample holds actives, similar compounds and a random draw of the others, so the mix is not that of the screen. Unmarked numbers belong to inactive results. Cut-off read from the data, not from the text of the source: active = inhibition mostly above about 56% (no sharp cut-off); inactive = mostly below about 77%.

What follows are compounds tested against Salicylate synthase (Mycobacterium tuberculosis (strain CDC 1551 / Oshkosh)) (UniProt P9WFX0) (assay: inhibitors of M. tuberculosis MbtI – biochemical, fluorescence intensity, primary screen (AID 493033)). Conditions: purified MbtI enzyme, fluorescence intensity read-out, stronger effect = higher value, concentration not given here.
Chain of Salicylate synthase (Mycobacterium tuberculosis (strain CDC 1551 / Oshkosh)) (P9WFX0 whole entry, looked up): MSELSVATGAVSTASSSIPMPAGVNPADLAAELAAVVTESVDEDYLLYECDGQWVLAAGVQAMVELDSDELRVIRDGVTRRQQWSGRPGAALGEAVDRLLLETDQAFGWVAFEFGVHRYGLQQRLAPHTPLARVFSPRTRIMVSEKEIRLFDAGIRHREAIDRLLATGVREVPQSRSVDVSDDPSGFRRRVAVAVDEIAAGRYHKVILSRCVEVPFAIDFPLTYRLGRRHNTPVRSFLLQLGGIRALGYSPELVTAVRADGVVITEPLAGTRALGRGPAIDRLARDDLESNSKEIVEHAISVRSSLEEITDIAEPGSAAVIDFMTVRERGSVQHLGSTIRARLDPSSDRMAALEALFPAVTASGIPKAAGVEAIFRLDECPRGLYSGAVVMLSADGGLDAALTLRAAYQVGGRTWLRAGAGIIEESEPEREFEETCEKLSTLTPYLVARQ

Compound | inhibition
CCCc1cc2c(cc1N)OCO2 | 13.3%
S=c1ccc2ccccc2[nH]1 | 82.2% (active)
O=C(CSc1nccn1-c1ccc(F)cc1)Nc1ccccc1 | 9.1%
CC(C)Cn1nccc1N | -12%
Cc1ccc(NC(=O)COC(=O)C2CCC2)cc1Cl | -5.6%
COc1ccccc1C(=O)CSc1cccc[n+]1[O-] | -9.25%
Cc1cccc(NC(=O)CCn2c(=O)oc3ccccc32)c1 | 3%
Cc1onc(-c2ccccc2)c1C(=O)Nc1cccc(C(F)(F)F)c1 | -4.15%
CNC(=O)c1cc2c(n(-c3ccccc3)c1=O)CC(C)(C)CC2=O | 72.9%
O=C1CCN(C(=S)NCCc2ccccc2)CC1 | 14.8%
O=C1C=CC(=O)N1Cc1ccc(Cl)cc1 | 71.7% (active)
CC(C)(C)c1ccc(CSc2nc3c(c(=O)[nH]2)CCC3)cc1 | 81.7% (active)
CC(C)CN1C(=O)C=CC1=O | 80.8% (active)
Nn1c(SCC(=O)Nc2ccc(S(=O)(=O)N3CCCC3)cc2)nnc1-c1ccccc1 | 87.7% (active)
O=C(OCCCn1c(=O)[nH]c2ccccc21)c1ccc(S(=O)(=O)N2CCOCC2)cc1 | -5%
COc1cc2c(cc1OC)C(c1cc3cc4c(cc3[nH]c1=O)OCO4)N(C(=O)C1CCC1)CC2 (stereo not given) | 87.5%
Oc1cc2c(cc1O)CN(C(=S)NCCc1ccc(Cl)cc1)CCC2 | 100% (active)
O=C(NCC1CCN(c2ccc(S(=O)(=O)N3CCOCC3)cc2)CC1)Nc1cccc(F)c1 | -7.4%
CC1CCCCC1NC(=O)COc1ccc(C#N)cc1 (stereo not given) | -7.1%
CCOc1ccc(OCCBr)cc1 | -5.55%
O=C(CSc1nc(-c2ccccc2)nc2c1CCCC2)N/N=C/c1ccco1 | -6.4%
O=C(OCC(=O)C12CC3CC(CC(C3)C1)C2)c1cccs1 | 13.6%
COc1ccc(CC(=O)Nc2ccccc2)cc1 | -14.4%
CC(C)NC(=O)CSc1nc(-c2ccccc2)cn1N | 11.2%

Compound | inhibition
O=C(CSc1nnc(-c2ccncc2)n1-c1ccccc1)Nc1ccccc1 | 0.45%
CC(C)Cn1c(SCc2nnc(-c3ccccc3)o2)nnc1-c1ccccc1F | -1.55%
COc1ccc(OC)c(NC(=O)CS)c1 | 97.5% (active)
CCN(CC)c1ccc(C=C(C#N)C#N)c(OC(C)=O)c1 | -99.2%
COc1ccc(NC(=S)N2CCCCC2)cc1 | -6.7%
N/C(COc1ccccc1)=N\O | -4.9%
O=c1[nH][nH]c(=O)c2cc(N3CCCC3)ccc12 | -10.9%
NC1=NC(=O)C(Cc2cccc(Cl)c2)S1 (stereo not given) | 0.55%
NS(=O)(=O)c1ccc(CCNC(=O)CN2CC(=O)Nc3ccccc32)cc1 | 14.2%
CCS(=O)(=O)Nc1ccc(Cl)cn1 | 89.8%
S=C(c1ccc(-c2ccccc2)o1)N1CCCCC1 | 102% (active)
N#CSc1ccc(N2CCCCC2)cc1 | 21.2%
CCc1ccc(N(C(C)=O)c2nc(CSc3nnc4n3CCCCC4)cs2)cc1 | -11.7%
Cn1cccc1/C=C1\C(=O)NC(=S)N(c2ccccc2)C1=O | 18.1%
O=C(O)C1=Cc2sc3c(c2CS1)CCCC3 | 95.4%
CC(C)(C)c1nc(=S)[nH][nH]1 | 59.2% (active)
Cc1occc1-c1nnc2sc(Cc3cccc4ccccc34)nn12 | 79.1%
CC1CC(=O)Nc2ccccc2N1C(=O)CSc1ccccn1 (stereo not given) | -3.2%
CNC(=O)Cc1nnc(-c2ccc(C)cc2)o1 | -6.1%
CCCn1c(SC(C(=O)NC(=O)NC)c2ccccc2)n[nH]c1=O (stereo not given) | -3.85%
O=C(O)CCCN1C(=O)c2ccccc2Sc2ncccc21 | 4.25%
O=c1cc(CN2CCN(Cc3ccccc3)CC2)nc2sccn12 | 12%
COc1cccc(CN(C)C(=O)/C=C/c2ccco2)c1OC | 9.5%
c1ccc(C(N2CCOCC2)N2CCOCC2)cc1 | -2.5%

Compound | inhibition
CC1=C(C(=O)Nc2cccc(C(F)(F)F)c2)C(c2ccc3c(c2)OCO3)NC(=O)N1 (stereo not given) | 5.1%
CCOC(=O)Cc1n[nH]c(=S)n1C1CCCC1 | 13.4%
N#C/C(=C\c1cc2ccccc2nc1N1CCOCC1)C(=O)Nc1ccc2c(c1)OCCO2 | 12%
COc1ccc(-c2nn(-c3ccccc3)cc2/C=C\C(=O)N(C)C)cc1 | -4.25%
O=C(O)C1CCC(CNCc2cccc(Br)c2)CC1 (stereo not given) | -9.65%
Cc1cc(N2CCN(c3ccccc3)CC2)n2c(nc3ccccc32)c1C#N | 4.55%
COC(=O)c1ccc(CSCC(=O)Nc2ccc(C)c(C)c2)o1 | -3.9%
CCc1nc2cccnc2n1-c1ccc(CC(=O)NCCN2CCOCC2)cc1 | 2.4%
Cc1csc(/C(C#N)=N/OC(=O)c2ccco2)n1 | 6.4%
N=C1N=C(N)C(Cc2ccccc2)S1 (stereo not given) | 84.2% (active)
CSc1ncnc2sc(-c3ccccc3)cc12 | -44.5%
COc1ccc(OCCCC(=O)NNc2ccccc2)cc1 | -1.15%
CCOc1cc2c(cc1OCC)C(CC(=O)O)N(C(=O)Nc1ccc(OC)cc1)CC2 (stereo not given) | 26.9%
COC(=O)c1cccc(Cn2nc(C)c(Cl)c2C)c1 | -1.2%
N#CC(C#N)=CNCCc1ccncc1 | -4.8%
N#CCCn1cnc2ccccc21 | -6.55%
CCn1cnc2cc(NCc3ccccn3)ccc21 | -5.05%
Cc1ccc(Cl)cc1N1CCN(C(=O)/C=C/c2ccc(S(=O)(=O)NCc3ccco3)cc2)CC1 | 5.7%
Cc1cc(C)nc(NNC(=S)Nc2ccc(S(=O)(=O)N3CCOCC3)cc2)n1 | 54.5%
Cc1ccc(NC(=S)Nc2ccc(C)cc2)cc1 | 56.7% (active)
c1ccc(Cc2nn3c(Cn4cnc5ccccc54)nnc3s2)cc1 | 65.2% (active)
S=c1[nH]nc(NCCc2ccccc2)s1 | 86.7%
